What all share (assay): NCI-60 one-dose screen, 48 h (100 = growth as untreated, 0 = no growth, -100 = all killed)
What all share (settings): 10 µM unless noted

For test [1], the system named is HCT-15 colon.
Test [2] deals with HT29 colon.
Test [3] concerns SNB-75 CNS.
Test [4] concerns SNB-19 CNS.
Test [5] concerns U251 CNS.
Test [6] relates to PC-3 prostate.
The subject of test [7] is SK-MEL-5 melanoma.
Test [8] deals with UACC-62 melanoma.
Test [9] deals with LOX IMVI melanoma.
The test system of test [10] is SK-MEL-28 melanoma.

This is part of a sample that, as a whole, favours compounds with a hit. Of some 83,000 tested, about 20% had one in any assay.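 Step 1: grow cells in 96-well plates. Step 2: add test compound at a single concentration. Step 3: incubate 48 h. Step 4: record percent growth.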 Unmarked numbers belong to inactive results. The source made the active and inactive calls. How the source made its calls: active means growth percent below 10; inactive means the rest.

Regarding `COc1ccc(C(=O)c2cc(OC)c(OC)c(OC)c2)cc1/C=C/C(=O)c1ccc(O)cc1`, the growth is -29.5% (active) in [1]; 26.2% in [2]; 28.7% in test [3]; 34.8% in test [4]; 0.446% (active) in test [5]; 54.1% in test [6]. In addition, the growth in [7] was 11.3%; in test [8], 20.1%; in test [9], 0.734% (active); in test [10], 22.5%.
In the case of `COc1cc(Br)c(OC)cc1Br`, the growth was 103% in test [1]; 96.4% in test [2]; 90.4% in test [3]; 108% in test [4]; 98.9% in test [5]; 91.2% in test [6]. The growth is 98.4% in test [7], 94.8% in [8], 90% in [9] and 105% in [10].
With `O=C(Cc1c(F)cccc1Cl)Nc1ccc(S(=O)(=O)Nc2ncccn2)cc1`, the growth was 104% in test [1]; 120% in test [2]; 110% in test [3]; 96% in test [4]; 105% in test [5]; 100% in test [6]. Also, the growth is 100% in test [7], 107% in [8], 92.9% in test [9] and 122% in test [10].
Take `COc1cc(C2C=C(C)N=C3SC(C)=NN32)cc(OC)c1OC` (stereo not given): the growth in test [1] was 95.8%; in test [2] it was 102%; in [3], 82.5%; in test [4], 100%; in [5], 100%; in test [6], 95.3%. In addition, the growth is 101% in [7], 107% in test [8], 96.3% in [9] and 119% in test [10].
Regarding `O=C1c2ccccc2C(=O)c2c1oc1oc3c(c(=O)c21)c(=O)n(-c1ccccc1)c1ccccc31`, the growth in test [1] is 66.6%; in [2] it was 84.2%; in test [3], 31.8%; in [4], 27.9%; in [5] it was 21.1%; in [6] it was 34.2%. The growth was 17.7% in test [7], 13.2% in test [8], 43% in test [9] and 39.4% in test [10].
Turning to `O=C(Nc1ccc(Cl)cc1)c1cc(-c2ccc(F)cc2)c2sc(=O)[nH]c2n1`, the growth is 13.1% in [1]; 16.9% in test [2]; -5.08% (active) in test [3]; 19.3% in test [4]; 9.42% (active) in test [5]; 10.3% in test [6]. Besides, the growth in test [7] is -86.1% (active); in [8], 26.9%; in test [9] it was 8.5% (active); in [10], 25.4%.
For the compound `Cc1ccc2nc(SCn3nnc4ccccc4c3=O)[nH]c2c1`, the growth is 125% in test [1]; 102% in [2]; 88% in [3]; 108% in [4]; 103% in test [5]; 103% in test [6]. Further, the growth was 101% in test [7], 98.4% in test [8], 100% in [9] and 121% in [10].
For the compound `COc1cc2c(cc1OCCCCn1c(-c3cc(=O)c4ccccc4o3)nc3ccccc31)N=C[C@@H]1CCCN1C2=O`, the growth was 106% in test [1]; 102% in test [2]; 101% in test [3]; 93.1% in test [4]; 75.3% in test [5]; 94.9% in test [6]. Besides, the growth in test [7] was 93.6%; in [8], 99.4%; in test [9], 68.5%; in test [10], 124%.
As for `CCSc1nnc(NC(=O)COc2ccc(Cl)cc2C)s1`, the growth in test [1] was 102%; in [2], 115%; in [3] it was 110%; in [4] it was 95.2%; in [5], 99.4%; in test [6], 104%. In addition, the growth in test [7] was 97.3%; in [8], 98.7%; in test [9], 93.8%; in test [10] it was 114%.
`Cc1cccc(NC(=O)c2sc3nc4c(cc3c2N)CCCC4)c1`: the growth in test [1] is 23.9%; in [2] it was 15.4%; in test [3], 34.5%; in test [4], 50.5%; in test [5], 34.4%; in test [6] it was 26.6%. In addition, the growth is 33.9% in test [7], 26.5% in test [8], 40.3% in [9] and 53% in test [10].
`NC(CC(N)C(=O)O)C(=O)O` (stereo not given): the growth in test [1] is 88.4%; in test [2], 84.4%; in test [3], 88.4%; in test [4], 108%; in [5] it was 93.8%; in test [6], 92.2%. In addition, the growth in test [7] was 85%; in test [8] it was 98%; in [9], 99.4%; in test [10] it was 90.1%.
As to `CCC(=O)Oc1ccc2c(c1)CC[C@@H]1[C@@H]2CC[C@]2(C)C[C@H](OC(=O)CC)C[C@@H]12`, the growth was 38.9% in test [1]; 110% in test [2]; 46% in test [3]; 77.7% in [4]; 48.3% in [5]; 63.1% in test [6]. Also, the growth is 60.4% in [7], 49.1% in test [8], 76.8% in test [9] and 73.7% in test [10].
On to `O=[N+]([O-])c1cc(S(=O)(=O)OCC2CO2)ccc1Cl` (stereo not given), for which the growth in [1] was 93.4%; in [2] it was 49.7%; in [3], 89.9%; in test [4], 110%; in test [5], 98.9%; in test [6] it was 83.7%. For the same compound, the growth was 102% in test [7], 111% in [8], 39.1% in test [9] and 90.1% in [10].

The values are drawn from PubChem BioAssay (NCI).
